Laboratory results reported in the supplement of paper PMC7411054.
Where a name gives a salt, the structure may show the parent alone.

What was measured:
Settings in all cases: treatment time: 24 h
WPMY1-GM130-SQSTM1 [1] = assay: lowest phenotypically active concentration; higher = less potent
Outline: (§1)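 After 24 h at 0.3, 1, 3 or 9 µM, with four wells per treatment, fifteen gene-edited A549, HepG2 and WPMY1 reporter lines carrying BFP, GFP and RFP/FusionRed were imaged live. Each well's live-cell features were expressed relative to solvent control wells. Deviation required ≥3 of 4 wells past the 95th percentile of control Euclidean distances, and reproducibility a median replicate Pearson correlation over the 95th percentile of non-replicates. Phenotypic activity rested on both.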

A549-ACTB-RAB5A = assay: phenotypically active (imaging signature differs from DMSO and reproducible) at any of 0.3-9 uM (binary (1 = active, 0 = inactive)); higher = active
Outline: as §1

A549-CANX-COX4 = assay: as above
Outline: as §1

A549-GM130-SQSTM1 [2] = assay: as above
Outline: as §1

A549-TP53BP1-CLTA = assay: as above
Outline: as §1

A549-TUBA1B-RELA = assay: as above
Outline: as §1

HepG2-ACTB-RAB5A = assay: as above
Outline: as §1

HepG2-CANX-COX4 [3] = assay: as above
Outline: as §1

HepG2-GM130-SQSTM1 [4] = assay: as above
Outline: as §1

HepG2-TP53BP1-CLTA = assay: as above
Outline: as §1

HepG2-TUBA1B-RELA = assay: as above
Outline: as §1

WPMY1-ACTB-RAB5A [5] = assay: as above
Outline: as §1

WPMY1-CANX-COX4 = assay: as above
Outline: as §1

WPMY1-GM130-SQSTM1 [6] = assay: as above
Outline: as §1

WPMY1-TP53BP1-CLTA = assay: as above
Outline: as §1

WPMY1-TUBA1B-RELA = assay: as above
Outline: as §1

A549-GM130-SQSTM1 [7] = assay: lowest phenotypically active concentration; higher = less potent
Outline: as §1

HepG2-CANX-COX4 [8] = assay: as above
Outline: as §1

WPMY1-ACTB-RAB5A [9] = assay: as above
Outline: as §1

HepG2-GM130-SQSTM1 [10] = assay: as above
Outline: as §1

Structure (SMILES) | lowest phenotypically active concentration (WPMY1-GM130-SQSTM1 [1]) | phenotypically active (A549-ACTB-RAB5A) | phenotypically active (A549-CANX-COX4) | phenotypically active (A549-GM130-SQSTM1 [2]) | phenotypically active (A549-TP53BP1-CLTA) | phenotypically active (A549-TUBA1B-RELA) | phenotypically active (HepG2-ACTB-RAB5A) | phenotypically active (HepG2-CANX-COX4 [3]) | phenotypically active (HepG2-GM130-SQSTM1 [4]) | phenotypically active (HepG2-TP53BP1-CLTA) | phenotypically active (HepG2-TUBA1B-RELA) | phenotypically active (WPMY1-ACTB-RAB5A [5]) | phenotypically active (WPMY1-CANX-COX4) | phenotypically active (WPMY1-GM130-SQSTM1 [6]) | phenotypically active (WPMY1-TP53BP1-CLTA) | phenotypically active (WPMY1-TUBA1B-RELA) | lowest phenotypically active concentration (A549-GM130-SQSTM1 [7]) | lowest phenotypically active concentration (HepG2-CANX-COX4 [8]) | lowest phenotypically active concentration (WPMY1-ACTB-RAB5A [9]) | lowest phenotypically active concentration (HepG2-GM130-SQSTM1 [10])
Clc1ccc(C(c2ccc(Cl)cc2)[n+]2ccn(CC(OCc3ccc(Cl)cc3Cl)c3ccc(Cl)cc3Cl)c2)cc1 (stereo not given) [Calmidazolium chloride] | 3 µM | 0 (inactive) | 0 (inactive) | 0 (inactive) | 0 (inactive) | 0 (inactive) | 1 (active) | 0 (inactive) | 0 (inactive) | 0 (inactive) | 1 (active) | 0 (inactive) | 1 (active) | 1 (active) | 0 (inactive) | 1 (active) | – | – | – | –
CC(C)(C)c1ccc(C(=O)Nc2cn3cc(-n4ccnc4)ccc3n2)cc1 | – | 0 (inactive) | 0 (inactive) | 0 (inactive) | 0 (inactive) | 0 (inactive) | 1 (active) | 0 (inactive) | 0 (inactive) | 0 (inactive) | 0 (inactive) | 0 (inactive) | 0 (inactive) | 0 (inactive) | 0 (inactive) | 0 (inactive) | – | – | – | –
COc1ccc(S(=O)(=O)ON=C2C=C(C)C(=O)C(C)=C2)cc1 | – | 0 (inactive) | 0 (inactive) | 1 (active) | 0 (inactive) | 1 (active) | 0 (inactive) | 0 (inactive) | 0 (inactive) | 0 (inactive) | 0 (inactive) | 0 (inactive) | 0 (inactive) | 0 (inactive) | 0 (inactive) | 1 (active) | 9 µM | – | – | –
Nc1nnc2[nH]c3ccccc3nc1-2 | – | 0 (inactive) | 0 (inactive) | 0 (inactive) | 0 (inactive) | 0 (inactive) | 0 (inactive) | 1 (active) | 0 (inactive) | 0 (inactive) | 0 (inactive) | 0 (inactive) | 0 (inactive) | 0 (inactive) | 0 (inactive) | 0 (inactive) | – | 9 µM | – | –
Nc1nnc(Sc2ncc([N+](=O)[O-])s2)s1 | – | 0 (inactive) | 0 (inactive) | 0 (inactive) | 0 (inactive) | 1 (active) | 0 (inactive) | 0 (inactive) | 0 (inactive) | 0 (inactive) | 0 (inactive) | 0 (inactive) | 0 (inactive) | 0 (inactive) | 0 (inactive) | 0 (inactive) | – | – | – | –
C[C@@H]1CN(Cc2ccc(F)cc2)[C@@H](C)CN1C(=O)c1cc2c(C(=O)C(=O)N(C)C)cn(C)c2cc1Cl [SCIO 469 hydrochloride] | – | 0 (inactive) | 0 (inactive) | 0 (inactive) | 0 (inactive) | 0 (inactive) | 1 (active) | 1 (active) | 0 (inactive) | 1 (active) | 1 (active) | 1 (active) | 1 (active) | 0 (inactive) | 0 (inactive) | 0 (inactive) | – | 1 µM | 1 µM | –
Cc1cc2sc(NC(=O)Cc3ccccc3)nc2cc1Cl | – | 0 (inactive) | 0 (inactive) | 1 (active) | 0 (inactive) | 1 (active) | 0 (inactive) | 0 (inactive) | 0 (inactive) | 0 (inactive) | 0 (inactive) | 0 (inactive) | 0 (inactive) | 0 (inactive) | 0 (inactive) | 0 (inactive) | 3 µM | – | – | –
O=c1cc(N2CCOCC2)oc2c1ccc1ccccc12 | – | 0 (inactive) | 0 (inactive) | 1 (active) | 0 (inactive) | 0 (inactive) | 0 (inactive) | 0 (inactive) | 0 (inactive) | 0 (inactive) | 0 (inactive) | 0 (inactive) | 0 (inactive) | 0 (inactive) | 0 (inactive) | 1 (active) | 3 µM | – | – | –
CC(C)NCC(O)COc1ccc(CC(N)=O)cc1 (stereo not given) [atenolol-()] | 9 µM | 0 (inactive) | 0 (inactive) | 1 (active) | 0 (inactive) | 0 (inactive) | 0 (inactive) | 0 (inactive) | 0 (inactive) | 0 (inactive) | 0 (inactive) | 0 (inactive) | 0 (inactive) | 1 (active) | 1 (active) | 0 (inactive) | 9 µM | – | – | –
Cc1c(C)c2c(c(C)c1O)CC[C@@](C)(CCC[C@H](C)CCC[C@H](C)CCCC(C)C)O2 [Tocopherol (R,S)] | – | 0 (inactive) | 0 (inactive) | 0 (inactive) | 0 (inactive) | 0 (inactive) | 0 (inactive) | 1 (active) | 0 (inactive) | 0 (inactive) | 0 (inactive) | 0 (inactive) | 0 (inactive) | 0 (inactive) | 0 (inactive) | 0 (inactive) | – | 3 µM | – | –
NS(=O)(=O)c1cc2c(cc1C(F)(F)F)NC(Cc1ccccc1)NS2(=O)=O (stereo not given) [bendroflumethiazide] | – | 0 (inactive) | 0 (inactive) | 0 (inactive) | 0 (inactive) | 0 (inactive) | 0 (inactive) | 1 (active) | 0 (inactive) | 0 (inactive) | 0 (inactive) | 0 (inactive) | 0 (inactive) | 0 (inactive) | 0 (inactive) | 0 (inactive) | – | 3 µM | – | –
C[C@H](NC(=O)c1sccc1OCc1ccc(Cl)cc1)c1ccccc1 | 3 µM | 0 (inactive) | 0 (inactive) | 0 (inactive) | 1 (active) | 0 (inactive) | 0 (inactive) | 0 (inactive) | 0 (inactive) | 0 (inactive) | 0 (inactive) | 1 (active) | 0 (inactive) | 1 (active) | 1 (active) | 0 (inactive) | – | – | ≤ 0.3 µM | –
Cc1cc(C)c(C)c(S(=O)(=O)Nc2ccc(N3CC[C@H](C(=O)O)C3)c3ccccc23)c1C | 1 µM | 0 (inactive) | 0 (inactive) | 1 (active) | 0 (inactive) | 0 (inactive) | 0 (inactive) | 0 (inactive) | 1 (active) | 0 (inactive) | 0 (inactive) | 0 (inactive) | 0 (inactive) | 1 (active) | 0 (inactive) | 0 (inactive) | 9 µM | – | – | 9 µM
c1ccc(-c2n[nH]cc2-c2ccnc3ccccc23)nc1 | – | 0 (inactive) | 0 (inactive) | 0 (inactive) | 0 (inactive) | 1 (active) | 0 (inactive) | 1 (active) | 1 (active) | 1 (active) | 0 (inactive) | 1 (active) | 1 (active) | 0 (inactive) | 0 (inactive) | 0 (inactive) | – | 9 µM | 9 µM | 9 µM
CC(C)[C@@H](C)/C=C/[C@@H](C)[C@H]1CC[C@H]2C3=CC=C4C[C@@H](O)CC[C@]4(C)[C@H]3CC[C@]12C [Ergosterine] | – | 0 (inactive) | 0 (inactive) | 1 (active) | 0 (inactive) | 1 (active) | 0 (inactive) | 0 (inactive) | 1 (active) | 0 (inactive) | 0 (inactive) | 0 (inactive) | 0 (inactive) | 0 (inactive) | 0 (inactive) | 0 (inactive) | 9 µM | – | – | 9 µM
O=C(Nc1ccccc1)N1CCN(c2nc(-c3ccccc3)ns2)CC1 | 9 µM | 0 (inactive) | 0 (inactive) | 0 (inactive) | 0 (inactive) | 0 (inactive) | 0 (inactive) | 1 (active) | 0 (inactive) | 1 (active) | 1 (active) | 0 (inactive) | 0 (inactive) | 1 (active) | 0 (inactive) | 0 (inactive) | – | 9 µM | – | –
CNC(=C[N+](=O)[O-])NCCSCc1ccc(CN(C)C)o1 [ranitidine] | – | 0 (inactive) | 0 (inactive) | 0 (inactive) | 0 (inactive) | 0 (inactive) | 0 (inactive) | 0 (inactive) | 1 (active) | 0 (inactive) | 0 (inactive) | 0 (inactive) | 0 (inactive) | 0 (inactive) | 0 (inactive) | 0 (inactive) | – | – | – | 1 µM
Oc1cc(O)cc(/C=C/c2ccc(O)c(O)c2)c1 [Piceatannol] | 3 µM | 0 (inactive) | 0 (inactive) | 0 (inactive) | 0 (inactive) | 0 (inactive) | 0 (inactive) | 0 (inactive) | 0 (inactive) | 0 (inactive) | 0 (inactive) | 1 (active) | 0 (inactive) | 1 (active) | 0 (inactive) | 1 (active) | – | – | 9 µM | –
Cc1cc2c(s1)Nc1ccccc1N=C2N1CCN(C)CC1 [Olanzapine] | – | 0 (inactive) | 0 (inactive) | 0 (inactive) | 0 (inactive) | 0 (inactive) | 0 (inactive) | 0 (inactive) | 0 (inactive) | 0 (inactive) | 1 (active) | 0 (inactive) | 0 (inactive) | 0 (inactive) | 0 (inactive) | 0 (inactive) | – | – | – | –
COC(=O)[C@@H]1[C@H]2C[C@H]3c4[nH]c5ccccc5c4CCN3C[C@@H]2CC[C@@H]1O [Yohimbine hydrochloride] | 9 µM | 0 (inactive) | 0 (inactive) | 0 (inactive) | 0 (inactive) | 0 (inactive) | 0 (inactive) | 0 (inactive) | 0 (inactive) | 0 (inactive) | 0 (inactive) | 0 (inactive) | 0 (inactive) | 1 (active) | 0 (inactive) | 0 (inactive) | – | – | – | –
CC(CCc1ccc(O)cc1)NCCc1ccc(O)c(O)c1 (stereo not given) [Dobutamine hydrochloride] | 3 µM | 0 (inactive) | 0 (inactive) | 0 (inactive) | 0 (inactive) | 0 (inactive) | 0 (inactive) | 0 (inactive) | 0 (inactive) | 0 (inactive) | 0 (inactive) | 0 (inactive) | 0 (inactive) | 1 (active) | 0 (inactive) | 0 (inactive) | – | – | – | –
COc1ccc(-c2ccc3cc(C(=O)O)ccc3c2)cc1C12CC3CC(CC(C3)C1)C2 [Adapalene] | 1 µM | 0 (inactive) | 0 (inactive) | 0 (inactive) | 0 (inactive) | 0 (inactive) | 0 (inactive) | 0 (inactive) | 0 (inactive) | 0 (inactive) | 0 (inactive) | 0 (inactive) | 0 (inactive) | 1 (active) | 0 (inactive) | 0 (inactive) | – | – | – | –
O=C1C=C(O)C(=O)c2ccccc21 [2-Hydroxy-[1,4]naphthoquinone] | ≤ 0.3 µM | 0 (inactive) | 0 (inactive) | 0 (inactive) | 0 (inactive) | 0 (inactive) | 0 (inactive) | 0 (inactive) | 0 (inactive) | 0 (inactive) | 0 (inactive) | 0 (inactive) | 0 (inactive) | 1 (active) | 0 (inactive) | 0 (inactive) | – | – | – | –
